Reference: PubChem BioAssay (NCATS)
A number with no mark means an inactive call. Calls come from the whole dose curve; as a rule, active = well fitted activation curve with a large enough effect; inconclusive = small, poorly fitted or top-dose-only effect; inactive = flat fitted curve, though single readings scatter.

Assay: Cellular Toxicity (caspase-3) Mesangial (AID 660);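 note: combined caspase 3 and 7 activity read by Caspase-Glo luminescence; cells exposed to compound for 16 h before the caspase read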
Details: mesangial cells, normalized: DMSO 0%, 100 µM tamoxifen 100%; series mostly up to 91.7 µM; caspase-3 activation: at the top concentration
Excerpt: NIH Chemical Genomics Center [NCGC]
NIH Molecular Libraries Screening Centers Network [MLSCN]
National Institutes of Environmental Health Sciences [NIEHS]
National Toxicology Program [NTP]
We have developed a 1536-well cell-based assay for quantitative high throughput screening (qHTS) against a number of cell lines to determine in vitro caspase 3/7 of small molecules. This particular assay uses the mesangial cell line which is derived from normal human renal glomeruli.
NCGC Assay Protocol Summary:
The Caspase-Glo 3/7 assay (Promega) is a homogeneous method to measure caspase-3 and caspase-7 activities in cultured cells. The quantitation of caspase 3/7 activity is based on the cleavage of a peptide-aminoluciferin substrate. After caspase cleaves the substrate the free aminoluciferin is liberated and serves as the substrate of luciferase, which generates the light. The luminescent signal is proportional to amount of caspase 3/7 activity present.
Using the Caspase-Glo 3/7 assay, the amount of caspase 3/7 activity was measured in the mesangial cell line with complete culture medium following compound treatment for 16 hours. The assay was performed in opaque white 1536-well plates. In the screen, tamoxifen and doxorubicin were used as positive controls. Library compounds were measured for their ability to cause the activation of caspase 3/7 in the cell line, as reflected by an increase in luminescence signal, in a concentration-dependent manner. Data were normalized to the controls for basal activity (DMSO only) and 100% stimulation (100 uM tamoxifen). AC50 values were determined from concentration-response data modeled with the standard Hill equation.
qHTS protocol for caspase 3/7 assay in mesangial cell line
[Step] [Parameter] [Value] [Description]
1. Reagent; 5 uL; 1000 mesangial cells/well
2. Time; 5 hr; 37 °C incubation
4. Controls; 23 nL; Tamoxifen 0.23 uM to 100 uM & doxorubicin 7.0 pM to 100 uM
5. Time; 16 hr; 37 °C incubation
6. Reagent; 5 uL; Caspase-Glo 3/7 reagent
7. Time; 20 min; Room Temperature
8. Detection; Luminescence; Viewlux plate reader
Keywords: caspase 3/7, apoptosis, mesangial cell line, luminescence, NTPHTS, NTPHTS_NCGC, NIEHS, EPA, DSSTox, MLSMR, MLSCN, NIH Roadmap, qHTS, NCGC

Structure (SMILES)	caspase-3 activation [%]
Nc1ccc(-c2ccc(N)cc2)cc1	0.835
CCN(CC)N=O	0.611
O=Cc1ccc2c(c1)OCO2	-0.256
c1ccc(P(c2ccccc2)c2ccccc2)cc1	0.949
Cc1ccc2c(C)cccc2c1	-1.1
OCCCCO	-1.08
Clc1ccc(C(Cl)(Cl)Cl)c(Cl)c1	-0.318
Clc1cccc2ccccc12	0.398
C=CC(=O)OCCN(C)C	-0.13
Oc1c(Cl)cccc1Cl	-1.48
c1ccc(N=NNc2ccccc2)cc1	-0.116
CCCCOC(=O)c1ccccc1N	5.63
Cc1ccc(N)c(C)c1	-0.51
O=S(=O)(Cl)c1ccccc1	0.8
CCOC(=O)CBr	0.355
C=CC=O	-0.071
O=c1ccc(=O)[nH][nH]1	0.264
ClCCCCl	0.107
Cl/C=C/CCl	-0.427
Cc1ccc(N)c(N)c1	-0.625

Structure (SMILES)	caspase-3 activation [%]
c1ccc(C2CO2)cc1 (stereo not given)	-0.252
NNC(N)=S	0.64
c1ccc(NNc2ccccc2)cc1	-0.306
CCCCCCCCCCCOC(=O)c1ccccc1C(=O)OCCCCCCCCCCC	-0.257
Nc1c(Cl)cc([N+](=O)[O-])cc1Cl	0.293
N#C/C=C/C#N	1.37
Nc1ccc([N+](=O)[O-])cc1N	0.707
Cl/C=C/Cl	-0.729
N#CC(Br)Br	2.15
CCCCCc1cc(O)cc(O)c1	-0.0113
Cc1cccc(C)c1N	1.31
CC(C)(OOC(C)(C)c1ccccc1)c1ccccc1	1.78
C=CC(=O)OC	1.29
C=C(Cl)CCl	-1.73
CN(C)C(=O)Nc1ccc(Cl)cc1	0.77
O=[N+]([O-])CCO	1.37
O=[N+]([O-])c1cc(Cl)c(Cl)cc1Cl	0.893
CC(C)CON=O	0.992
CCN(CC)CCO	0.635
CN=C=O	0.882
